Bioassay records as filed in PubChem BioAssay.
An excerpt weighted towards active compounds, which were near 6% of everything screened.
D3 ag = agonists of human D3 dopamine receptor. max activation, %. D3R DiscoveRx beta-arrestin cells, luminescence, 90 min. 0.58% of 410,000 active. P35462; in the data active = max activation above about 30%; also: 0% is about no effect
Target sequence (P35462 whole entry, looked up): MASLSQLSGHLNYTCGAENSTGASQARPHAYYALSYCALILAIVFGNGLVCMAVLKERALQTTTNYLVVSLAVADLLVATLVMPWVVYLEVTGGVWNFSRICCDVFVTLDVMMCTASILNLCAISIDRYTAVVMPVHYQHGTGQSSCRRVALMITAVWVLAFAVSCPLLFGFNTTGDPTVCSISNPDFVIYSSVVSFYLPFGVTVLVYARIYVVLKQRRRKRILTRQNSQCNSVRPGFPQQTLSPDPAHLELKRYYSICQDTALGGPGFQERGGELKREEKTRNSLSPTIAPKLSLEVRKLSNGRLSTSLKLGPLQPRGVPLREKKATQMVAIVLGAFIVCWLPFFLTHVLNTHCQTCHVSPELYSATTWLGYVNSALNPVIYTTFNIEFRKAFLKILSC
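Agonist-mode cell screen: cells plated at 1500/well and incubated overnight at 37 °C, then exposed to library compounds for 90 min at 37 °C. Detection reagent was added for 30–60 min at room temperature, and luminescence was read.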
D1 PAM = human D1 dopamine receptor positive modulation; HEK293 TREx D1 cells, calcium flux, dopamine EC20 potentiation; 0.036% of 360,000 active; AID 504651; potentiation, % at 10 µM; P21728; in the data active = potentiation above about 30%; also: 0% is about no effect
D3 antag = blocks the human D3 dopamine receptor; D3R cells, DiscoveRx beta-arrestin luminescence, antagonist mode; active compounds read low; max response, negative = inhibition, %; 2.5% of 360,000 active; P35462; AID 652054; in the data active = max response below about -50%; inconclusive = no clear call, values can overlap the other calls; also: % is scaled to controls: 0 for no effect and ±100 for the full control effect
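Cells plated overnight at 1500 cells/well, then exposed to library compounds with dopamine controls for 90 minutes at 37 degrees C. DiscoveRx reagent added for 30–60 minutes at room temperature; luminescence read, quantitative HTS format.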
D1 ag = agonists of human D1 dopamine receptor; P21728; HEK293 T-REx D1 cells, calcium flux, agonist mode; activation, % at 2 µM; 1% of 360,000 active; AID 504660; in the data active = activation above about 30%; also: 0% is about no effect
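Tetracycline-induced HEK293 TREx D1 cells, force-coupled to calcium signalling, were dye-loaded with a no-wash calcium kit. Compound was pin-added after a 10 s baseline. Fluorescence was read kinetically at 1 cycle/s for 180 s, with calcium rises flagged as agonism.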
D1 antagonist = antagonists of human D1 dopamine receptor; HEK293 TREx D1 cells, calcium flux, dopamine EC80; active compounds read low; activity change, negative = inhibition, % at 10 µM; 3.2% of 360,000 active; AID 504652; in the data active = activity change below about -30%; also: % is scaled to controls: 0 for no effect and ±100 for the full control effect
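Cells carrying a force-coupled, tetracycline-inducible human D1 receptor report calcium flux. Each well gets a 10 s baseline, compound with 180 s monitoring, then an EC80 dopamine stimulus with a second 180 s kinetic read.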
Starred values were filed as active, the others as inactive; ? = inconclusive; / = not tested or not shown.

SMILES	D3 ag	D1 PAM	D3 antag	D1 ag	D1 antagonist
NC(=O)c1ccsc1NC(=O)COC(=O)Cc1ccccc1	2	-6	21	17	-32*
CCCCCCCCCC(=O)O[C@H]1CC[C@H]2[C@@H]3CCC4=CC(=O)CC[C@@H]4[C@H]3CC[C@]12C	8	/	/	/	/
O=c1[nH]c(=S)n(-c2ccc(Cl)cc2)c(O)c1C=Nc1ccc(N2CCOCC2)cc1	11	-6	-9	42*	2
CC1CCC(C(C)C)C(OC(=O)Cn2c(COc3ccccc3)[n+](C)c3ccccc32)C1 (stereo unspecified)	-17	-6	-19	41*	22
C=CC[C@]1(O)CC[C@H]2[C@@H]3CCC4=CCCC[C@@H]4[C@H]3CC[C@@]21C	1	/	/	/	/
Cc1ccccc1-n1c(/C=C/c2c(C)[nH]c3ccccc23)nc2ccccc2c1=O	2	0	/	10	7
CCOc1ccc2nc(NC(=O)c3cccn(Cc4ccc(C)cc4)c3=O)sc2c1	-12	4	/	-3	/
Cc1cc(C)cc(-n2c(C)cc(/C=C3\C(=O)NC(=O)N(C)C3=O)c2C)c1	-11	2	-65*	3	11
O=[N+]([O-])c1ccc(N(CCO)CCO)c2c1no[n+]2[O-]	-23	/	-99*	/	/
COc1ccc(NC(=O)CN2C(=O)C(C)N=C(c3ccccc3F)c3cc(Cl)ccc32)c(OC)c1 (stereo unspecified)	7	6	/	1	4
Cc1oc(-c2ccc(Cl)cc2)nc1CN1C(=O)CN=C(c2ccccc2)c2cc(Cl)ccc21	1	-1	/	17	-7
Cc1cccc(C2CC(=O)Oc3c2c(=O)oc2ccccc32)c1 (stereo unspecified)	-14	2	/	0	9
Cc1ccc(C[n+]2c(-c3ccc(C)cc3)cc(-c3ccc(C)cc3)cc2-c2ccc(C)cc2)cc1	-7	5	32	39*	12
COc1ccc2[nH]c(C)c(CCNCc3cn(C)c4ccccc34)c2c1	-8	-11	0	41*	-55*
O=C1NC(=O)N(c2ccccc2)C(=O)/C1=C/c1ccc(Sc2ccccc2)o1	5	1	-18	0	8
O=C1CN=C(c2ccccc2)c2cc(Cl)ccc2N1Cc1ccc(Cl)cc1	6	-2	/	-1	7
ClC(Cl)(Cl)Cl	6	/	/	/	/
CCCCn1c(O)c(/C=C/C=Nc2ccccc2)c(=O)[nH]c1=O	4	-3	-3	71*	2
Clc1ccccc1CN1CCN(c2cccc3[nH]ccc23)CC1	-9	-3	-80*	0	-48*
CCOc1ccc2nc(NC(=O)c3cccn(Cc4ccccc4Cl)c3=O)sc2c1	3	-3	/	1	-6
CN1CCN(c2nc(N)cc(=O)[nH]2)CC1	0	1	3	2	-58*
COCCNCCOc1ccc(C(C)(C)c2ccccc2)cc1	-29	3	-57*	38*	9
CC12CC1(C)C(=O)N(c1cc(Cl)cc(Cl)c1)C2=O (stereo unspecified)	1	/	-56*	/	/
Cc1nnc(NC(=O)c2cccn(Cc3ccccc3F)c2=O)s1	-4	-2	/	1	2
CCCN(CCC)C(=O)Cc1c(-c2ccc(Cl)cc2)nc2ccc(Cl)cn12	7	/	/	/	/
SMILES	D3 ag	D1 PAM	D3 antag	D1 ag	D1 antagonist
O=CC(Cl)P(=O)(N1CCOCC1)N1CCOCC1 (stereo unspecified)	8	-6	21	1	-36*
NNc1ccccc1	-17	/	/	/	/
CC(C)Cc1nnc(NC(=O)CCC(=O)N2CCN(CCOC(c3ccccc3)c3ccccc3)CC2)s1	-12	-4	-14	6	-32*
COC(=O)C1=C(c2ccc(F)cc2F)C[C@@H]2CC[C@H]1N2C(=O)NCc1ccc2c(c1)OCO2	-17	3	-15	-1	-2
O=S(=O)(NC1CCCCC1)OCC(Cl)(Cl)Cl	-8	-3	-10	1	-34*
C=C1C(=O)O[C@@H]2C[C@@H](C)[C@@H]3C=CC(=O)[C@@]3(C)[C@@H](O)[C@H]12	-75	-4	-102*	1	19
O=[N+]([O-])c1ccc(NC2CCCC2)c2ccncc12	4	-1	15	13	-22
O=C(Cc1c(Cl)cccc1Cl)N1CCN(Cc2ccccc2)CC1	-20	/	-51*	18	24
[O-][n+]1onc2c1CCC1N(O)CCC21O (stereo unspecified)	-10	0	-15	0	-30*
COC(=O)C1=C(c2cc3ccccc3s2)C[C@@H]2CC[C@H]1N2C(=O)N1CCCCC1	-21	/	-54*	/	/
C=CCN1C(=O)NC(=O)/C(=C/C=C/c2ccccc2)C1=O	2	-11	-1	3	-34*
C[N+](C)(C)CCOC(=O)CBr	2	-1	-6	0	23
CC[C@H]1CN2CCC1C[C@@H]2[C@@H](O)c1ccnc2ccc(OC)cc12 (stereo partly specified)	-78	/	-63*	/	/
CN(C)CCO	-1	/	/	/	/
Nc1nc(N)nc(NC2CC2)n1	-2	/	/	/	/
COC(=O)C1=C(c2ccc(OC)c(OC)c2)C[C@@H]2CC[C@H]1N2C(=O)N1CCC(C)CC1	-14	-1	?	-2	/
Cc1nc2cc(OC(=O)N(C)Cc3cccc(-c4ccncc4)c3)ccc2s1	33*	/	128	/	/
Nc1ccc2cc(Br)ccc2c1	-3	-3	-16	1	-31*
[O]=[Cr](=[O])([OH])[O][Cr](=[O])(=[O])[OH]	7	/	/	/	/
CCN[C@@H](C)Cc1ccccc1	6	/	/	/	/
Cc1ccc(OCC(=O)Nc2ccc(Cl)cc2C(=O)c2ccccc2)cc1C	8	-1	/	-1	-11
C=C1C(=O)O[C@H]2C[C@@H](C)[C@@H]3C=CC(=O)[C@@]3(C)C[C@H]12	-3	0	-66*	2	22
CN1/C(=C\C=C2C(=O)NC(=O)NC2=O)C(C)(C)c2ccccc21	1	-1	1	107*	1
Cc1cccc(C)c1OC(=O)Cc1ccccc1	-5	33*	-8	0	12
NCC(O)c1cccc(O)c1 (stereo unspecified)	3	/	/	/	/
CCN(CCCl)c1cc(CN(C)C)cc(NC(=O)c2ccc(C(=O)Nc3cc(CN(C)C)cc(N(CC)CCCl)c3)cc2)c1	-12	/	-84*	/	/
CN(C)CCSC1c2ccccc2CSc2ccccc21 (stereo unspecified)	-19	/	-102*	/	/
